Assay results as given in PubChem BioAssay AID488890 (Southern Research Specialized Biocontainment Screening …, 2010).
Out of some 320,000 compounds screened, about 1,300 (0.41%) were called active. Another 3% or so got no clear call; they are omitted. How the calls were made is not given here. A selection follows. Results with a measured potency or affinity are listed apart.

Experiment: growth inhibition of non-replicating M. tuberculosis (AID 488890);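 further: plate controls were DMSO cells for no effect and high antibiotic wells for full effect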
Settings: Mycobacterium tuberculosis non-replicating, at 25 µM, stronger effect = higher value

Row | SMILES | inhibition [%]
1 | COc1ccc(N/C=C/C(=O)c2ccc(Oc3ncccn3)cc2)cc1 | -0.22
2 | C/C(CC(=O)NC1CCCCC1)=N\NC(=O)Cc1ccc(-c2ccccc2)cc1 | 9.13
3 | O=C(C1=C[C@@H](c2ccccc2)C[C@@H](OCc2ccc(CO)cc2)O1)N1CCN(Cc2ccc3c(c2)OCO3)CC1 | 38.2
4 | O=C(CNC(=O)Cc1ccccc1)NCC(=O)OCc1ccc(C(=O)c2ccccc2)cc1 | 4.67
5 | COc1ccc(-n2nc(C(=O)NCC(=O)NCc3cccc(F)c3)c3ccccc3c2=O)cc1Cl | -7.9
6 | O=S(=O)(c1ccc2nc(COc3ccccc3)[nH]c2c1)N1CCOCC1 | -3.8
7 | CC(C)(C)C(=O)CN1C2=NCCCN2c2ccccc21 | 12.1
8 | CCOc1ccc(N(CC(=O)NCc2ccccc2)S(=O)(=O)c2ccc(C)cc2)cc1 | 0.73
9 | CC1CCCC(NC(=O)C2COc3ccccc3O2)C1C (centres undefined) | 17.1
10 | CCN(CC1COc2ccccc2O1)C(=S)NC1CC2CCC1C2 (centres undefined) | 0.66
11 | COC(=O)c1ccccc1NC(=O)C1COc2ccccc2O1 (centres undefined) | 59.7
12 | COC(=O)c1ccc(C)c(NC(=O)C2COc3ccccc3O2)c1 (centres undefined) | 57.8
13 | Cc1[nH]c2ccccc2c1C(=O)C(C)OC(=O)c1ccccc1NCCO (centres undefined) | 17.8
14 | CCCCN(Cc1ccco1)S(=O)(=O)c1csc(C(N)=O)c1 | 38.5
15 | CSc1ccccc1C(=O)N(C)C(c1ccccc1)c1ccccc1 | 13.8
16 | CCNc1nc(NC(C)C)nc(SCCOc2ccc(C)cc2)n1 | 6.84
17 | Cc1cc(OCCCn2ccnc2)ccc1[N+](=O)[O-] | 39.3
18 | C=CCc1cc(Cl)ccc1OCCn1ccnc1 | 31.9
19 | Clc1ccc(SCCCCn2cncn2)cc1 | 26.1
20 | Cc1cc(OCCCn2ccnc2)cc(C)c1Cl | -6.72
21 | Cc1ccc(OCCCn2ccnc2)cc1C | 70.8
22 | C=CCc1cc(C)ccc1OCCCn1ccnc1 | 26.9
23 | Cc1cc(C)cc(OCCCn2ccnc2)c1 | 76
24 | Clc1ccc(SCCn2ccnc2)cc1 | 71.2
25 | CS(=O)(=O)N1CCC(C(=O)NCCN2CCN(Cc3ccccc3)CC2)CC1 | -1.43

Row | SMILES | inhibition [%]
26 | Cc1ccc(-c2csc(N3CCC[C@@H]3C(=O)NCCn3c(C(F)(F)F)nc4ccccc43)n2)cc1 | 42.9
27 | C[C@@H](NC(=O)c1nc[nH]c1C(=O)N[C@H](C)c1ccccc1)c1ccccc1 | 66
28 | O=C(O)c1ccc2c(=O)n3cc(C(=O)c4ccccc4O)cc(Cl)c3nc2c1 | -0.88
29 | Fc1ccc2c(c1)C(c1ccncc1)=NNC(c1ccc(Br)cc1)=N2 | 21.1
30 | O=C(N/N=C/c1ccc2cccnc2c1)c1ccco1 | 14.9
31 | COc1ccc(CCNS(=O)(=O)c2c(N)n(C)c(=O)n(C)c2=O)cc1OC | 3.12
32 | CCOc1ccc(C(=O)Nc2cc(S(=O)(=O)Nc3ccccc3Cl)ccc2N2CCOCC2)cc1 | 4.51
33 | CS(=O)(=O)N(CC(=O)NCC1CCCO1)c1cc(Cl)cc(Cl)c1 (centres undefined) | -12.1
34 | Cc1ccc(OCCCn2ccnc2)c(Br)c1 | 27.2
35 | Clc1cc(Br)ccc1OCCn1ccnc1 | 40
36 | Clc1ccccc1OCCCn1ccnc1 | -0.75
37 | Clc1ccc(OCCn2ccnc2)c2ccccc12 | 17.9
38 | O=C(CCNC(=O)C1CCN(S(=O)(=O)c2ccccc2)CC1)NCCc1ccc(Cl)cc1 | 1.82
39 | CN1CCN(C(=O)C2CCCN(S(=O)(=O)c3ccc(Br)cc3)C2)CC1 (centres undefined) | 8.61
40 | COc1ccc(CCn2c(N3CCN(Cc4ccccc4)CC3)nc3c2c(=O)[nH]c(=O)n3C)cc1 | 15.1
41 | CC1(c2nnc(-c3ccc(Cl)cc3)o2)CC(c2cccc(Cl)c2)=NO1 (centres undefined) | 79.6
42 | CC1(c2nnc(-c3ccccc3)o2)CC(c2ccccc2)=NO1 (centres undefined) | 79.5
43 | CC1(c2nnc(-c3ccc(Cl)cc3)o2)CC(c2ccc(Cl)cc2)=NO1 (centres undefined) | 36.6
44 | CC1(c2nnc(-c3cccc(Cl)c3)o2)CC(c2ccc(F)cc2)=NO1 (centres undefined) | 70.9
45 | Cc1ccc(OCCn2ccnc2)c(C)c1 | 6.35
46 | CCOc1cc(/C=C2\CCn3c2nc2cc(Cl)ccc2c3=O)ccc1O | 9
47 | CN(c1ccccc1)S(=O)(=O)c1cc(Cl)ccc1Cl | 28.7
48 | CCOc1cc(NC(=O)c2ccccc2OC)c(OCC)cc1NC(=O)c1ccccc1 | 8.11
49 | C/C(=N\NC(=O)c1ccccc1)c1ccc2c(c1)OCO2 | 35.4
50 | C/C(=N\NC(=O)c1ccc2c(c1)OCO2)c1ccc2c(c1)OCO2 | 41.2

Row | SMILES | inhibition [%]
51 | O=C(CCSc1ccccc1)NCc1cccnc1 | -1.43
52 | Cc1ccc(N2C(=O)NC(=O)/C(=C\C=C\c3ccco3)C2=O)cc1C | 13
53 | O=C1NC(=O)N(c2ccccc2)C(=O)/C1=C/C=C/c1ccco1 | -12.6
54 | Cc1ccc(N2C(=O)NC(=O)/C(=C\C=C\c3ccco3)C2=O)cc1 | 18.7
55 | Cc1cc(C)cc(N2C(=O)NC(=O)/C(=C\C=C\c3ccco3)C2=O)c1 | 2.52
56 | CN1C(=O)/C(=C/C=C/c2ccco2)C(=O)NC1=S | -21.1
57 | O=C1NC(=O)N(Cc2ccc(F)cc2)C(=O)/C1=C\C=C\c1ccco1 | 75.2
58 | COc1ccc(NC(=O)CCNS(=O)(=O)c2ccccc2F)cc1S(N)(=O)=O | -0.54
59 | Cc1ccccc1C1c2[nH]c3ccccc3c2CCN1C(=O)c1ccc(=O)n(C)n1 (centres undefined) | 10.8
60 | CCOC(=O)c1c(C)c(C)n(Cc2ccc(OC)c(OC)c2)c1C | 16.5
61 | Cc1cc(C(=O)COc2ccccc2C(N)=O)c(C)n1C | 4.7
62 | Cc1cc(C(=O)COc2ccccc2C(N)=O)c(C)n1CC1CCCO1 (centres undefined) | -26.6
63 | CCN(CC(=O)NC(=O)NCc1ccco1)Cc1nc2ccccc2c(=O)[nH]1 | 12.9
64 | COCCNC(=O)Cc1c(C)c2c(cc(C)c3c(C(C)(C)C)coc32)oc1=O | 26.6
65 | O=C(CCc1nnc2n(Cc3ccc(F)cc3)c(=O)c3ccccc3n12)N1CCN(c2ccccn2)CC1 | -3.25
66 | O=C(Nc1ccc(Cl)cc1)OCCn1nnnc1C(c1ccccc1)N1CCOCC1 (centres undefined) | 4.68
67 | NS(=O)(=O)c1ccc(NC(=O)c2ccc(S(=O)(=O)N3CCOCC3)o2)cc1 | 1.05
68 | O=C(Nc1cc(S(=O)(=O)N2CCOCC2)ccc1N1CCOCC1)c1ccc([N+](=O)[O-])s1 | 50.4
69 | Cc1ccc(NC(=O)c2ccc([N+](=O)[O-])s2)cc1S(=O)(=O)N1CCOCC1 | 43.2
70 | O=C(Nc1ccc(S(=O)(=O)N2CCOCC2)cc1)c1ccc(Br)o1 | -0.17
71 | Cc1ccc(C(=O)Nc2cccc(S(=O)(=O)N3CCCC3)c2)o1 | -4.97
72 | CCN1CCN(c2ccc(S(=O)(=O)N3CCCCC3)cc2NC(=O)c2ccccc2)CC1 | -11.8
73 | O=C(Nc1ccc(S(=O)(=O)N2CCOCC2)cc1)c1ccc(Cl)s1 | 5.17
74 | COc1ccc(S(=O)(=O)N2CCCCC2)cc1NC(=O)c1ccc([N+](=O)[O-])o1 | 1.5
